The compounds below were run against T1, Ephrin type-A receptor 3 (Homo sapiens) (UniProt P29320). Details: at 0.1 µM.
T1 sequence (whole entry): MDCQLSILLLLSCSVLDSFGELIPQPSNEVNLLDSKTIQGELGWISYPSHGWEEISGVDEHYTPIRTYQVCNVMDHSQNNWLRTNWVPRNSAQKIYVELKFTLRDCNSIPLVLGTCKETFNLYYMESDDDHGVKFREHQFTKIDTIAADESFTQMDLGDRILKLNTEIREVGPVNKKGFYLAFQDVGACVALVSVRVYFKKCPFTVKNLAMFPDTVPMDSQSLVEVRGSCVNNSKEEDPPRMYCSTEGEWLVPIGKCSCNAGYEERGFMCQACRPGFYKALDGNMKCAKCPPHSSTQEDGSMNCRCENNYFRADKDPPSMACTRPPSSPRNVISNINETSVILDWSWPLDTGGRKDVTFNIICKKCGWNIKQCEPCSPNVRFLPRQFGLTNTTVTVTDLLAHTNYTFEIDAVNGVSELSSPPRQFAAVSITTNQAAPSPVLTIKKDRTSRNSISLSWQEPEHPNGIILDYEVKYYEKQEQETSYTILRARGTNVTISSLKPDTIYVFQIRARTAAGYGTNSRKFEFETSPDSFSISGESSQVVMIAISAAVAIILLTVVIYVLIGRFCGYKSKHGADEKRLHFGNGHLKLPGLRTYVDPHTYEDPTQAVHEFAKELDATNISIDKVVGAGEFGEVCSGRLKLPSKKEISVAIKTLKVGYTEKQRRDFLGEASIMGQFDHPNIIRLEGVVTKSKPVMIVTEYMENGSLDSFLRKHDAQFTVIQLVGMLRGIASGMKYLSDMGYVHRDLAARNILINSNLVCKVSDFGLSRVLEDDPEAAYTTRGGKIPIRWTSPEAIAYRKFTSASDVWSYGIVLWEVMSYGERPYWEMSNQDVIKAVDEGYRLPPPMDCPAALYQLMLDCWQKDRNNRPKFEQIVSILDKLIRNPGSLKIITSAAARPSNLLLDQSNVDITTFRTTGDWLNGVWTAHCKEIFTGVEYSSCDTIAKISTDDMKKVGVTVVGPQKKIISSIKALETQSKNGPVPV
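Note: values are mean inhibition of EPHA3, from the GSK PKIS dataset.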

Compared with `Fc1ccc(-c2cc(-c3c[nH]nc3-c3ccccn3)ccn2)cc1`, `COc1ccc(-c2cc(-c3c[nH]nc3-c3ccccn3)ccn2)cc1` is higher in inhibition: 3.9% for the first, 4.5% for the second.

First: Clc1ccc(-c2nn3ncccc3c2-c2ccnc(Nc3ccccc3)n2)cc1
Second: CN1CCC(n2cnc(-c3ccc(F)cc3)c2-c2ccnc(Nc3ccccc3)n2)CC1
The inhibition of the first is lower: 1.69% for the first, 1.78% for the second.

First: CC1=C(C(=O)Nc2cc(Cl)c3[nH]ncc3c2)C(c2ccc(C(F)(F)F)cc2)CC(=O)N1 (stereo not drawn)
Second: COc1ccc(-c2oc3ncnc(N)c3c2-c2ccc(NC(=O)Nc3cc(C(F)(F)F)ccc3F)cc2)cc1
The inhibition of the first is lower: 2.24% for the first, 82.1% for the second.

Going from `CC(C)(CO)CNC(=O)c1ccc2c(c1)/C(=N/Nc1ccc(S(N)(=O)=O)cc1)C(=O)N2` to `Cc1cccc2c1NC(=O)/C2=N\Nc1ccc(S(N)(=O)=O)cc1`, the inhibition rises from -0.22% to 4.1%.

First: COc1cccc(-c2c[nH]c3c(N/N=C/c4ccncc4)ncnc23)c1
Second: COc1ccc(-c2cc3c(N)ncnc3o2)cc1
The inhibition of the first is higher: 3.44% for the first, -3.56% for the second.

Going from `Cc1ccc(O)cc1Nc1ccnc2cc(-c3ccccn3)ccc12` to `c1ccc(-c2nc3n(c2-c2ccc4c(c2)OCO4)CCC3)nc1`, the inhibition falls from 79.3% to -0.11%.

Compared with `COc1ccc2[nH]c3c4[nH]c5ccc(OC)cc5c4c4c(c3c2c1)C(=O)NC4=O`, `COc1cc(Nc2nccc(Nc3ccc4c(C)n[nH]c4c3)n2)cc(OC)c1OC` is higher in inhibition: 5.78% for the first, 6.23% for the second.

First: CNC(=O)c1cncc(/C=C/c2ccccc2Cl)c1
Second: NS(=O)(=O)c1ccc(Nc2ncc(-c3ccccc3)o2)cc1
The inhibition of the first is lower: 1.03% for the first, 2.94% for the second.

First: COC(=O)Nc1nc2ccc(Oc3ccc(NC(=O)Nc4cccc(Cl)c4)cc3)cc2[nH]1
Second: CCn1cc(-c2ccnc3[nH]ccc23)c(-c2cccc(NC(=O)Nc3ccc(OCc4ccccc4)cc3)c2)n1
The inhibition of the first is higher: 4.1% for the first, 0.1% for the second.

First: CCn1c(-c2nonc2N)nc2ccccc21
Second: CCn1c(-c2nonc2N)nc2cnc(Oc3cccc(NC(=O)c4ccc(N(C)C)cc4)c3)cc21
The inhibition of the first is higher: 5.44% for the first, 2.26% for the second.

First: COc1ccc(CNC(=O)c2ccc(-c3cc(-c4nnc(C)o4)ccc3C)cc2)cc1
Second: CNC(=O)c1cc(-c2ccc(F)cc2)cc(-c2ccc(S(=O)(=O)N3CCCC3)cc2)c1N
The inhibition of the first is lower: 1.41% for the first, 2.55% for the second.

Going from `Fc1cccc(COc2ccc(Nc3ncnc4sc(-c5ccco5)cc34)cc2Cl)c1` to `COc1ccc2c(-c3ccnc(Nc4cccc(OC(F)(F)F)c4)n3)cnn2n1`, the inhibition rises from 3.15% to 6.89%.

Going from `CCn1c(-c2nonc2N)nc2c(C#CC(C)(C)O)ncc(OC3CCNCC3)c21` to `CN1CCC(n2cnc(-c3ccc(F)cc3)c2-c2ccnc(N)n2)CC1`, the inhibition rises from 1.03% to 1.8%.

Compared with `COc1cc(N2CCN(C(C)C)CC2)ccc1Nc1nc(Nc2ccc(F)cc2C(N)=O)c2cc[nH]c2n1`, `O=C(Nc1n[nH]c2cc(-c3ccc(F)cc3)ccc12)C1CC1` is higher in inhibition: 1.78% for the first, 2.89% for the second.

First: NS(=O)(=O)c1ccc(N/N=C2\C(=O)Nc3ccc4ncccc4c32)cc1
Second: COC(=O)c1sc(-n2cnc3cc(OC)c(OC)cc32)cc1OCc1ccccc1C(F)(F)F
The inhibition of the first is higher: 5.42% for the first, 4.53% for the second.

Compared with `c1cc(-c2cnn3nc(N4CCOCC4)ccc23)nc(NC2CC2)n1`, `CCc1nn2ncccc2c1-c1ccnc(NC2CC2)n1` is lower in inhibition: 5.23% for the first, 2.4% for the second.

Work on `N#Cc1c(NC(=O)c2ccc(F)cc2)sc2c1CCCC2` yielded an inhibition of 1.47%.
